In the library only some 17% were active in any assay of this set; here they are far more common.
S2 tox: reduces viability in counter-screen for ATXN expression inhibitors; AID 651635; 400,000 compounds, 0.49% hits; Potency, µM (series often up to 56.7 µM), usual class: cytotoxic; S2 cells (HEK-293 line with an ATXN2-luciferase reporter) viability, CellTiter-Fluor protease fluorescence, 24 h; also: nearly all actives have a fitted effect of over 40% in size
TGFb inhibitor: blocks TGF-b signaling; HepG2 CAGA-GFP TGF-b/SMAD3 reporter, GFP fluorescence, 18 h; TGF-beta stimulated, 500 pg/mL final; Potency, µM (titrated, usually from 46.1 µM), hits mostly inhibitors; 410,000 compounds, 1.2% hits; also: nearly all actives have a fitted effect of over 65% in size
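Smad-responsive CAGA-GFP expression was quantified in HEPG2 cells exposed to compounds and 500 pg/mL final TGF-beta for 18 h at 37 degrees C; unstimulated wells defined full inhibition.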
DT40 TDP1 no CPT: qHTS for Inhibitors of human tyrosyl-DNA phosphodiesterase 1 (TDP1): qHTS in cells in absence of CPT. Potency, µM (titrated, usually from 46.2 µM), most hits filed as inhibitors. DT40 Tdp1-/- hTDP1 cells, no CPT, ATP luminescence, 48 h. 420,000 compounds, 15% hits; also: nearly all actives have a fitted effect of over 55% in size
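Chicken DT40 Tdp1-/- cells stably complemented with human TDP1 were seeded at 400 cells/well with DMSO in place of 20 nM camptothecin. After compound pinning, cells grew at least 48 hr at 37 °C; viability read by CellTiter-Glo luminescence.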
DT40 TDP1 CPT: DT40-hTDP1 cell growth loss with CPT; 420,000 compounds, 12% hits; chicken DT40 Tdp1-/-;hTDP1 cells + 20 nM CPT, ATP luminescence, 48 h; AID 686979; Potency, µM (titrated, usually from 46.2 µM), most hits filed as inhibitors; also: nearly all actives have a fitted effect of over 55% in size
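Chicken DT40 Tdp1-/- cells complemented with human TDP1, 400 cells/well, exposed to compounds plus 20 nM camptothecin for at least 48 h at 37 C; viability read as ATP content by CellTiter-Glo luminescence.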
HepG2 viability: kills HepG2 cells in TGF-b inhibitor counter-screen; 410,000 compounds, 0.76% hits; Potency, µM (doses to about 46.1 µM), most hits filed as cytotoxic; HepG2 CAGA-GFP viability, ATP luminescence, 18 h
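HepG2 CAGA-GFP cells (1000/well, DMEM with 1% FBS) received compound, then TGF-beta at 500 pg/mL final, and were incubated 18 hours at 37 degrees C. Viability was read by CellTiter-Glo luminescence. Media-only wells were set as complete cell-killing and DMSO as no toxicity.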
ATXN2 expr inh: inhibitors of ATXN2 expression | HEK-293 ATXN2-luciferase reporter, luminescence, 24 h | Potency, µM (highest dose often 57 µM), actives largely listed as inhibitors | 360,000 compounds, 0.72% hits | AID 1745845; also: nearly all actives have a fitted effect of over 55% in size
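qHTS (up to 57 uM final) was run with 24 h compound exposure of reporter cells at 37 °C. Each well was multiplexed: SteadyGlo luminescence measured ATXN2-luciferase expression after a fluorogenic Gly-Phe-AFC viability readout (25 uM final).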
A number is an active result; - = inactive; ? = inconclusive; . = no result given; [ ] = dose if it differs, or a comment. Calls follow the shape of the dose curve; as a rule, active = well fitted curve in the direction sought with a large enough effect; inconclusive = small, poorly fitted or top-dose-only effect, or another doubt; inactive = no such curve, though single readings can be large; an effect the other way counts as inactive or inconclusive.

SMILES	S2 tox	TGFb inhibitor	DT40 TDP1 no CPT	DT40 TDP1 CPT	HepG2 viability	ATXN2 expr inh
COc1ccc(OC)c2c(/C=C/c3c(C)[nH]c4ccccc34)ccnc12	.	?	11.2µM	10µM	-	.
Cc1ccccc1C(=O)NCC(c1cccnc1)N1CCc2ccccc21 (centres undefined)	.	?	18.4µM	?	-	.
CC(C)C(=O)Nc1cccc(COc2cccc(CN(Cc3ccccc3)C(=O)OC(C)(C)C)c2)c1	-	-	?	?	-	-
COc1cccc(CNC(=O)c2cc(C)nc3c2c(C)nn3-c2ccc(C)cc2)c1	-	-	16µM	?	-	-
COC(=O)C1CCCCN1Cc1ccc2c(c1)CN(C(=O)c1cc(C)nc3cc(F)ccc13)CCO2 (centres undefined)	?	.	?	-[9.04 µM]	.	.
COC(=O)c1ccc2c(c1)C(NC(C)=O)CCc1cc(OC)c(OC)c(OC)c1-2 (centres undefined)	?	?	0.021µM	0.018µM	-	-
O=C1c2ccccc2C(=O)c2c(NCCCN(CCO)CCO)cccc21	.	?	20.6µM	?	-	-[11.3 µM]
CCCCCCCNC(=O)C1(CC2CC(c3ccc(Cl)cc3)=NO2)CCN(C(=O)C2CCCC2)CC1 (centres undefined)	-	-	?	?	-	-
Cc1oc(S(=O)(=O)N2CCCCC2)cc1NC(=O)Nc1ccc(Cl)cc1	-	?	16µM	16µM	-	.
CC1CN=C(NC(=O)c2cccc([N+](=O)[O-])c2)S1 (centres undefined)	-	-	?	?	-	.
O=C(c1ccccc1)c1ccc(C(=O)N2CCN(c3ccc(F)cc3)CC2)o1	-	?	11.6µM	?	-	-
COC(=O)NN1C(=O)C(c2ccccc2)=C(c2ccc(Cl)cc2)C1=O	-	?	?	-	-	-
COc1cccc(NC(=O)N(C)C[C@H]2Oc3cc(C#Cc4ccncc4)ccc3S(=O)(=O)N([C@H](C)CO)C[C@H]2C)c1	?	-	23µM	16µM	-	?
COC(=O)c1cc(S(=O)(=O)N2CCN(c3cccc(Cl)c3)CC2)c[nH]1	-	-	-	-	-	-
CCOc1cccc(CN(CC)CC2CCCN(CCc3cccc(OC)c3)C2)c1O (centres undefined)	-	-	16µM	?	-	-
CC(=O)c1ccc(OCc2cc(C(=O)N(C)C(C)c3nccs3)no2)cc1 (centres undefined)	-	-	?	16.4µM	-	-
CCc1ccc(Cn2c(CNS(=O)(=O)c3ccc4c(c3)CCCC4)nc3cccnc32)cc1	.	?	16.4µM	?	-	.
O=C(CSC1=NC(=O)C(c2ccccc2)C(=O)N1)Nc1ccccc1[N+](=O)[O-] (centres undefined)	-	-	-	-	-	-
CCc1ccc(NS(=O)(=O)c2ccc(OC)c3ncccc23)cc1	-	-	-	?	-	-
COc1ccc(CCNC(=O)c2cc(C)nc3c2c(C)nn3-c2ccc(C)cc2)cc1OC	-	-	?	?	-	-
N#Cc1cn(Cc2ccco2)c(=O)[nH]c1=O	-	-	-	-	-	-
CCn1c(=O)c(CCC(=O)NCCN2CCOCC2)c(C)c2c(C)nn(-c3cccc(C)c3)c21	-	-	16µM	?	-	-
Cc1ccc(C(=O)NC(=S)Nc2cccc3c(C)cc(C)nc23)cc1	-	-	21µM	?	-	-
Cc1ccc(Cl)cc1NC(c1ccc(F)cc1)c1nnc(-c2ccccc2)o1 (centres undefined)	-	-	?	?	-	-
S=C(NCc1ccco1)NCC1CCCO1 (centres undefined)	-	-	-	-	-	-
SMILES	S2 tox	TGFb inhibitor	DT40 TDP1 no CPT	DT40 TDP1 CPT	HepG2 viability	ATXN2 expr inh
CCOC(=O)C1=C(CSc2nc3c(cc2C#N)CN(C)CC3)OC(N)=C(C#N)C1c1ccncc1 (centres undefined)	-	?	?	-	-	-
COc1ccc(C)cc1N1CC(C(=O)Nc2ccccc2N2CCCCC2)CC1=O (centres undefined)	-	-	21µM	?	-	-
COc1ccc(OC)c(NC(=O)Nc2c(O)ccc3ccccc23)c1	-	?	?	15µM	-	.
Cc1ccc(CN(C(=O)COc2ccc(C(C)C)cc2)C2CCS(=O)(=O)C2)o1 (centres undefined)	?	-	18.4µM	14.6µM	-	?
Cc1ccc(Cl)cc1N1CCN(S(=O)(=O)c2cnc[nH]2)CC1	-	-	?	20.6µM	-	-
O=[N+]([O-])c1ccc(/C=N\O)o1	-	.	?	?	.	-
Cc1ccc(S(=O)(=O)N(C)CCN(C)c2nc(-c3cccs3)nc3ccccc23)cc1	.	.	20µM	?	.	.
O=C(C1CCCN(S(=O)(=O)c2ccccc2[N+](=O)[O-])C1)N1CCCC1 (centres undefined)	?	-	-	-	-	-
CCOc1ccccc1C(=O)N(Cc1cc(OC)c(OC)c(OC)c1)c1ccccn1	-	-	?	18.4µM	-	-
COc1ncccc1-c1ccc2nncn2c1	-	-	-	-	-	-
COc1ccc(C(=O)Oc2cccnc2)cc1OC	?	-	?	-	-	-
CCc1ccc(Nc2ncnc3sc4c(c23)CCCC4)cc1	-	-	18µM	21µM	-	-
Cc1cccc(N2CCN(C(=O)Nc3cn(CC(C)C)c(=O)c4ccccc34)CC2)c1C	-	?	7.3µM	8.2µM	-	-
CCN(CC)S(=O)(=O)c1ccc(N2CCOCC2)c(NC(=O)COc2ccc(Cl)cc2)c1	-	-	?	?	-	.
Cc1cc2[nH]c(=O)c(=O)[nH]c2cc1S(=O)(=O)Nc1cccc(Cl)c1	-	-	-	-	-	.
CCC(=O)C(C#N)(c1ccc(OC)c(OC)c1)C(C)C (centres undefined)	-	-	-	-	-	-
C[C@H](CO)N1C[C@H](C)[C@@H](CN(C)Cc2ccc3cccnc3c2)OCc2cnnn2CCCC1=O	-	-	-	-	-	-

Source: PubChem (National Center for Advancing Translational Sciences (NCATS))
